Compounds without any hit were thinned out: in the full panel of roughly 83,000, 20% have a hit.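 48-hour exposure, single concentration, 96-well plates; percent growth endpoint where 0 means no net growth. Active: below 10.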 Calls of active or inactive are those of the source.
Assays:
Assay in all cases: NCI-60 one-dose screen, 48 h (100 = growth as untreated, 0 = no growth, -100 = all killed)
Conditions in all cases: 10 µM unless noted
SK-MEL-2 melanoma = test system: SK-MEL-2 melanoma
EKVX NSCLC = test system: EKVX NSCLC
SN12C renal = test system: SN12C renal
UO-31 renal = test system: UO-31 renal
TK-10 renal = test system: TK-10 renal
ACHN renal = test system: ACHN renal
CAKI-1 renal = test system: CAKI-1 renal
A498 renal = test system: A498 renal
CCRF-CEM leukemia = test system: CCRF-CEM leukemia
MOLT-4 leukemia = test system: MOLT-4 leukemia
SR leukemia = test system: SR leukemia
OVCAR-8 ovarian = test system: OVCAR-8 ovarian
OVCAR-5 ovarian = test system: OVCAR-5 ovarian
OVCAR-4 ovarian = test system: OVCAR-4 ovarian
SK-OV-3 ovarian = test system: SK-OV-3 ovarian
IGROV1 ovarian = test system: IGROV1 ovarian
OVCAR-3 ovarian = test system: OVCAR-3 ovarian
HS 578T breast = test system: HS 578T breast
NCI/ADR-RES ovarian = test system: NCI/ADR-RES ovarian
RPMI-8226 leukemia = test system: RPMI-8226 leukemia

Measured: growth

O=C1/C(=C/c2ccc(C(F)(F)F)cc2)COc2ccc(O)c(O)c21
active: SN12C renal -58.6% | UO-31 renal -98.9% | ACHN renal -57.6% | CAKI-1 renal -23.6% | CCRF-CEM leukemia -3.75% | MOLT-4 leukemia -1.49% | SR leukemia 3.77% | OVCAR-8 ovarian 9.3% | OVCAR-5 ovarian -34.1% | IGROV1 ovarian -49.6% | OVCAR-3 ovarian -84.6% | NCI/ADR-RES ovarian -11.6%
inactive: SK-MEL-2 melanoma 98% | EKVX NSCLC 52.3% | TK-10 renal 11.9% | A498 renal 116% | OVCAR-4 ovarian 24.8% | SK-OV-3 ovarian 81.6% | HS 578T breast 10.4%

COc1ccc(Cn2cc(C(=O)N=Nc3c(O)[nH]c4c(Cl)cccc34)nn2)cc1
inactive: SK-MEL-2 melanoma 93.2% | EKVX NSCLC 102% | SN12C renal 95.8% | UO-31 renal 93.5% | TK-10 renal 106% | ACHN renal 111% | CAKI-1 renal 94.4% | A498 renal 93.8% | CCRF-CEM leukemia 106% | MOLT-4 leukemia 84.8% | SR leukemia 80.3% | OVCAR-8 ovarian 97.4% | OVCAR-5 ovarian 123% | OVCAR-4 ovarian 104% | SK-OV-3 ovarian 113% | IGROV1 ovarian 103% | OVCAR-3 ovarian 113% | HS 578T breast 97.5% | NCI/ADR-RES ovarian 105%

O[C@@H](c1cc(C(F)(F)F)nc2c(C(F)(F)F)cccc12)[C@H]1CCCCN1
active: SR leukemia 8.64%
inactive: SK-MEL-2 melanoma 77% | EKVX NSCLC 69.7% | SN12C renal 63.8% | UO-31 renal 50.4% | TK-10 renal 66% | ACHN renal 37.8% | CAKI-1 renal 76.5% | A498 renal 60% | CCRF-CEM leukemia 73% | MOLT-4 leukemia 31.8% | OVCAR-8 ovarian 76.7% | OVCAR-5 ovarian 77.7% | OVCAR-4 ovarian 62.6% | SK-OV-3 ovarian 82.7% | IGROV1 ovarian 51.7% | OVCAR-3 ovarian 63.1% | NCI/ADR-RES ovarian 61.9%

O=C1NC(=C(Cl)Cl)/C(=N/S(=O)(=O)N2CCCCC2)N1
inactive: SK-MEL-2 melanoma 40.7% | SN12C renal 23.5% | UO-31 renal 39.7% | TK-10 renal 13.9% | ACHN renal 26.8% | CAKI-1 renal 46% | A498 renal 132% | OVCAR-5 ovarian 90.9% | OVCAR-4 ovarian 79.9% | SK-OV-3 ovarian 94% | HS 578T breast 29.1% | NCI/ADR-RES ovarian 98.5%
active: EKVX NSCLC -23.9% | CCRF-CEM leukemia -63.3% | MOLT-4 leukemia -48.7% | SR leukemia -46% | OVCAR-8 ovarian 9.05% | IGROV1 ovarian 1.81% | OVCAR-3 ovarian -57%

Cc1nc2ccccc2c(/C=C/c2ccc(C(F)(F)F)cc2)c1C(=O)/C=C/c1ccccc1
inactive: SK-OV-3 ovarian 48.2%
active: SK-MEL-2 melanoma -43.6% | EKVX NSCLC 8.76% | SN12C renal -25.9% | UO-31 renal -96.1% | TK-10 renal 7.75% | ACHN renal -54.6% | CAKI-1 renal 0.887% | A498 renal -31.4% | MOLT-4 leukemia 4.86% | SR leukemia 8.57% | RPMI-8226 leukemia -17.8% | OVCAR-8 ovarian -13% | OVCAR-5 ovarian -75.7% | OVCAR-4 ovarian -1.62% | IGROV1 ovarian -37.3% | OVCAR-3 ovarian -62.7% | HS 578T breast -0.739% | NCI/ADR-RES ovarian -33.8%

Cc1c(N2CN3C[C@H](C)N4CN(c5c(C)n(C)n(-c6ccccc6)c5=O)CN5C[C@@H](C)N(C2)C3C54)c(=O)n(-c2ccccc2)n1C (stereo not given in full)
inactive: SK-MEL-2 melanoma 101% | EKVX NSCLC 96.1% | SN12C renal 100% | UO-31 renal 77.6% | TK-10 renal 110% | ACHN renal 103% | CAKI-1 renal 87.5% | A498 renal 117% | CCRF-CEM leukemia 102% | SR leukemia 38.1% | OVCAR-8 ovarian 104% | OVCAR-5 ovarian 106% | OVCAR-4 ovarian 103% | SK-OV-3 ovarian 99.2% | IGROV1 ovarian 102% | OVCAR-3 ovarian 100% | HS 578T breast 95.9% | NCI/ADR-RES ovarian 97.2%
active: MOLT-4 leukemia -17.9%

CC(C)(C)C(=O)/C=C/c1ccc([N+](=O)[O-])cc1
active: SR leukemia 8.57%
inactive: SK-MEL-2 melanoma 89.2% | EKVX NSCLC 89.3% | SN12C renal 92.1% | UO-31 renal 76.5% | TK-10 renal 91.4% | ACHN renal 57.3% | CAKI-1 renal 96.1% | A498 renal 91% | MOLT-4 leukemia 75.4% | RPMI-8226 leukemia 23.5% | OVCAR-8 ovarian 76.8% | OVCAR-5 ovarian 108% | OVCAR-4 ovarian 91.5% | SK-OV-3 ovarian 98.7% | IGROV1 ovarian 96% | OVCAR-3 ovarian 84.9% | HS 578T breast 90.2% | NCI/ADR-RES ovarian 60.2%

COc1cccc(/C=C/C(=O)c2cc3c(N)c(C(=O)Nc4cccc(Cl)c4C)sc3nc2C)c1
inactive: EKVX NSCLC 39.8% | MOLT-4 leukemia 14.3% | OVCAR-4 ovarian 38.1% | SK-OV-3 ovarian 14.7%
active: SK-MEL-2 melanoma -17.3% | SN12C renal -22.7% | UO-31 renal -43.4% | TK-10 renal -18% | ACHN renal 6.8% | CAKI-1 renal -47.4% | A498 renal -13.2% | SR leukemia 7.93% | RPMI-8226 leukemia -32.6% | OVCAR-8 ovarian -33.4% | OVCAR-5 ovarian 7.92% | IGROV1 ovarian -18.7% | OVCAR-3 ovarian -60.5% | NCI/ADR-RES ovarian -3.64%

O=C(CCCCl)NNc1nccc(Nc2ccc(S(=O)(=O)Nc3ccncc3)cc2)n1
inactive: SK-MEL-2 melanoma 92.7% | EKVX NSCLC 105% | SN12C renal 102% | UO-31 renal 92.2% | TK-10 renal 85.8% | ACHN renal 104% | CAKI-1 renal 93.9% | A498 renal 110% | CCRF-CEM leukemia 116% | MOLT-4 leukemia 112% | SR leukemia 95% | OVCAR-8 ovarian 106% | OVCAR-5 ovarian 103% | OVCAR-4 ovarian 101% | SK-OV-3 ovarian 101% | IGROV1 ovarian 101% | OVCAR-3 ovarian 104% | HS 578T breast 112% | NCI/ADR-RES ovarian 99.8%

CCCCCCCCn1ccc2cc(NC(=O)Cn3cc(CN4CCOCC4)nn3)ccc21
inactive: SK-MEL-2 melanoma 100% | EKVX NSCLC 87.9% | SN12C renal 100% | UO-31 renal 78.3% | TK-10 renal 108% | ACHN renal 98.5% | CAKI-1 renal 83.9% | A498 renal 99.7% | MOLT-4 leukemia 35.8% | SR leukemia 87.6% | RPMI-8226 leukemia 94.8% | OVCAR-8 ovarian 102% | OVCAR-5 ovarian 91.1% | OVCAR-4 ovarian 99.5% | SK-OV-3 ovarian 111% | IGROV1 ovarian 96.4% | OVCAR-3 ovarian 98.2% | HS 578T breast 90% | NCI/ADR-RES ovarian 115%

O=c1ccc2nc(C(F)(F)F)nn(-c3ccccc3)c-2c1
inactive: SK-MEL-2 melanoma 78.3% | EKVX NSCLC 95.8% | SN12C renal 67.9% | UO-31 renal 24% | CAKI-1 renal 56% | A498 renal 80% | OVCAR-8 ovarian 73.1% | OVCAR-5 ovarian 102% | OVCAR-4 ovarian 79.8% | SK-OV-3 ovarian 79.3% | IGROV1 ovarian 71.7% | HS 578T breast 74% | NCI/ADR-RES ovarian 84%
active: TK-10 renal -98% | ACHN renal -89% | CCRF-CEM leukemia -0.269% | MOLT-4 leukemia -20.5% | SR leukemia -11.3% | OVCAR-3 ovarian -26.1%

Nc1ccc([N+](=O)[O-])cc1N=C/C=C/c1ccccc1
inactive: SK-MEL-2 melanoma 43.5% | EKVX NSCLC 97.5% | SN12C renal 50.6% | UO-31 renal 43.3% | TK-10 renal 79.8% | ACHN renal 81.7% | CAKI-1 renal 73.1% | A498 renal 79.3% | CCRF-CEM leukemia 18.3% | MOLT-4 leukemia 14.8% | SR leukemia 35.5% | OVCAR-8 ovarian 79.9% | OVCAR-5 ovarian 90.9% | OVCAR-4 ovarian 79.4% | SK-OV-3 ovarian 87.6% | IGROV1 ovarian 64.8% | OVCAR-3 ovarian 84.1% | NCI/ADR-RES ovarian 50.9%

C[C@@H]1CC[C@@]2(OC1)O[C@H]1C[C@H]3[C@@H]4CC=C5C[C@@H](O[C@@H]6O[C@H](CO)[C@@H](O[C@@H]7O[C@@H](CO)[C@H](O)[C@H]7O)[C@H](O)[C@H]6O[C@@H]6O[C@@H](C)[C@H](O)[C@@H](O)[C@H]6O)CC[C@]5(C)[C@H]4CC[C@]3(C)[C@H]1[C@@H]2C
active: SK-MEL-2 melanoma -87% | EKVX NSCLC -66.6% | SN12C renal -97.4% | UO-31 renal -99.5% | TK-10 renal -81.2% | ACHN renal -98.3% | CAKI-1 renal -93.4% | A498 renal -95.6% | CCRF-CEM leukemia -74.2% | MOLT-4 leukemia -60% | SR leukemia -58.5% | OVCAR-5 ovarian -87.7% | OVCAR-4 ovarian -90% | SK-OV-3 ovarian -36.4% | IGROV1 ovarian -84.2% | OVCAR-3 ovarian -90.2% | HS 578T breast -47.9% | NCI/ADR-RES ovarian -85.6%

Nc1n[nH]c2ccc([C@@H]3Nc4cc5[nH]ncc5cc4[C@H]4C5CCC(C5)[C@@H]34)cc12 (stereo not given in full)
inactive: SK-MEL-2 melanoma 65.2% | EKVX NSCLC 35.2% | SN12C renal 36.4% | UO-31 renal 40.2% | TK-10 renal 62.4% | ACHN renal 32.1% | CAKI-1 renal 34.5% | MOLT-4 leukemia 22.5% | SR leukemia 20% | OVCAR-8 ovarian 29.7% | OVCAR-5 ovarian 31.2% | OVCAR-4 ovarian 43.3% | SK-OV-3 ovarian 52.8% | IGROV1 ovarian 22.7% | HS 578T breast 32% | NCI/ADR-RES ovarian 21.6%
active: A498 renal -15.7% | RPMI-8226 leukemia 5.15% | OVCAR-3 ovarian -27.6%

CC1O[C@@H]2C[C@@](O)([C@H]1O)n1c3ccccc3c3c4c(c5c6ccccc6n2c5c31)C(=O)NC4=O (stereo not given in full)
inactive: SK-MEL-2 melanoma 75.4% | EKVX NSCLC 68.7% | SN12C renal 55.1% | UO-31 renal 24.8% | TK-10 renal 79.6% | ACHN renal 19.3% | CAKI-1 renal 28% | A498 renal 42.4% | MOLT-4 leukemia 10.5% | SR leukemia 32% | RPMI-8226 leukemia 55.3% | OVCAR-8 ovarian 63.3% | OVCAR-5 ovarian 72.8% | OVCAR-4 ovarian 66.8% | SK-OV-3 ovarian 48.4% | IGROV1 ovarian 67.6% | OVCAR-3 ovarian 55.4% | HS 578T breast 82.6% | NCI/ADR-RES ovarian 80.7%

CC(C)CSc1oc(-c2ccccc2)nc1S(=O)(=O)c1ccccc1
inactive: SK-MEL-2 melanoma 95.9% | EKVX NSCLC 88.8% | SN12C renal 95% | UO-31 renal 75.7% | TK-10 renal 65.6% | ACHN renal 89.9% | CAKI-1 renal 76.7% | A498 renal 84.9% | MOLT-4 leukemia 76.1% | SR leukemia 91.7% | RPMI-8226 leukemia 85.9% | OVCAR-8 ovarian 94.7% | OVCAR-5 ovarian 110% | OVCAR-4 ovarian 86.6% | SK-OV-3 ovarian 87% | IGROV1 ovarian 94.5% | OVCAR-3 ovarian 97.2% | HS 578T breast 96.6% | NCI/ADR-RES ovarian 82.2%
